# Several values for one entry are separate records, joined by “and”; a condition that tells them apart may be missing. Equal entries are not always repeated. Inconclusive results are not listed. Where a call stands in place of a potency, no number is given. Activity calls are given as the source filed them. Unless noted, calls follow the shape of the dose curve; as a rule, active = well fitted curve in the direction sought with a large enough effect in the repeat runs; inconclusive = weak or mixed curves; inactive = no such curve, though single readings can be large; an effect the other way counts as inactive or inconclusive.
# Legend:
# [1] = qHTS assay to identify small molecule agonists of the vitamin D receptor (VDR) signaling pathway - cell viability counter screen (AID 743224); also: nearly all actives have a fitted effect of over 50% in size; also: potency is read from the fitted curve at half-maximal effect
# Outline: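 CellTiter-Glo viability readout on VDR-bla cells, measured after 16 h of compound treatment at 37C in the same wells.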
# [2] = qHTS assay to identify small molecule antagonists of the vitamin D receptor (VDR) signaling pathway - cell viability counter screen (AID 743225); also: nearly all actives have a fitted effect of over 50% in size; also: potency is read from the fitted curve at half-maximal effect
# Outline: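 HEK293T VDR-bla; cpd + 1a,25-(OH)2D3 3 nM final, 16 h 37C/5% CO2; B/G FRET substrate 2 h RT; then CellTiter-Glo 30 min RT, luminescence.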
# [3] = qHTS assay to identify small molecule agonists of the NFkB signaling pathway - cell viability counter screen (AID 1159515; calls by dose curve; also: nearly all actives have a fitted effect of over 55% in size; also: potency is read from the fitted curve at half-maximal effect)
# Outline: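 Tox21 library compounds were tested for cytotoxicity against NFkB-bla ME-180 cells during a 5 hr exposure at 37 C. CellTiter-Glo luminescence served as the viability read-out.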
# [4] = qHTS assay to identify small molecule agonists of the endoplasmic reticulum stress response signaling pathway - cell viability counter screen (AID 1159517; calls by dose curve; also: series mostly up to about 61 µM; nearly all actives have a fitted effect of over 50% in size)
# Outline: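 Cpd-treated ESRE-bla HeLa (5 hr, 37 C) → LiveBLAzer 2 hr RT → CellTiter-Glo 30 min RT → luminescence.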
# [5] = qHTS assay to identify small molecule antagonists of the retinoid-related orphan receptor gamma (ROR-gamma) signaling pathway - cell viability counter screen (AID 1159520); also: nearly all actives have a fitted effect of over 50% in size; also: potency is read from the fitted curve at half-maximal effect
# Outline: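 Tet-on ROR gamma CHO cells (1,000/well) were plated 4 hr, given compounds in DMSO for 2 hr at 37 C, then induced with 1 uM final doxycycline for 16 hr. Viability was read as ATP by CellTiter-Glo luminescence after 30 min.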
# [6] = molecular target: Nuclear receptor ROR-gamma (Homo sapiens) (UniProt P51449); test: qHTS assay to identify small molecule antagonists of the retinoid-related orphan receptor gamma (ROR-gamma) signaling pathway (AID 1159521; also: nearly all actives have a fitted effect of over 50% in size; also: potency is read from the fitted curve at half-maximal effect)
# Outline: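 Cells were plated, rested 4 h at 37 C, exposed to compounds for 2 h, then given 1 uM final doxycycline hyclate to induce RORγ expression. After 16 h, ONE-Glo luminescence from the ROR response element reporter was measured.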
# [7] = qHTS assay to identify small molecule agonists of the AP-1 signaling pathway - cell viability counter screen (AID 1159525; calls by dose curve; also: nearly all actives have a fitted effect of over 55% in size; also: potency is read from the fitted curve at half-maximal effect)
# Outline: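 Each titration point was normalised to DMSO and tetra n-octyl ammonium bromide controls. The read was Cell Titer Glo luminescence after 30 min at RT, following 5 h compound exposure of ME-180 AP-1-bla cells at 37 °C.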
# [8] = qHTS assay to identify small molecule agonists of the AP-1 signaling pathway (AID 1159526; calls by dose curve)
# [9] = molecular target: Retinoic acid receptor RXR-alpha (Homo sapiens) (UniProt P19793); test: qHTS assay to identify small molecule agonists of the RXR signaling pathway (AID 1159527; calls by dose curve; also: nearly all actives have a fitted effect of over 35% in size; also: potency is read from the fitted curve at half-maximal effect)
# Outline: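 Cells plated at 2,000/well, rested 5 hr at 37 C, pin-dosed with DMSO compound solutions, incubated 16 hr, then loaded with B/G FRET substrate for 2 hr at RT before dual-emission fluorescence reading.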
# [10] = qHTS assay to identify small molecule agonists of the RXR signaling pathway - cell viability counter screen (AID 1159529); also: nearly all actives have a fitted effect of over 50% in size; also: potency is read from the fitted curve at half-maximal effect
# Outline: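 Steps: seed RXR-alpha-UAS-bla HEK 293T cells in assay medium containing 2% charcoal-stripped FBS; incubate 5 hr; add compounds in DMSO; incubate 16 hr at 37 C; after the bla read, add CellTiter-Glo and read luminescence at 30 min.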
# [11] = qHTS assay to identify small molecule antagonists of the retinoid acid receptor (RAR) signaling pathway - cell viability counter screen (AID 1159551); also: nearly all actives have a fitted effect of over 35% in size; also: potency is read from the fitted curve at half-maximal effect
# Outline: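 In this counter screen, the RARE-luciferase line C3RL4 was exposed for 6 h at 37 C and 5% CO2 to compounds with retinol at 1 uM final. Cellular ATP, read by luminescence, served as the viability measure.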
# [12] = qHTS assay to identify small molecule antagonists of the retinoic acid receptor (RAR) signaling pathway (AID 1159552; also: nearly all actives have a fitted effect of over 50% in size; also: potency is read from the fitted curve at half-maximal effect)
# Outline: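 Retinol at 1 uM final stimulated RARE-luciferase expression in C3RL4 cells exposed to test compounds for 6 hr at 37 C. Reduced luminescence, read 30 min after detection reagent, indicated pathway antagonism.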
# [13] = qHTS assay to identify small molecule agonists of the retinoic acid receptor (RAR) signaling pathway (AID 1159553)
# Outline: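 In this cell-based screen, 1,000 C3RL4 cells per well were cultured overnight, dosed with test chemicals in DMSO for 6 hr, and assessed for RARE luciferase luminescence.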
# [14] = qHTS assay to identify small molecule agonists of the endoplasmic reticulum stress response signaling pathway (AID 1159516; active = well fitted activation curve with a large enough effect in the signal ratio in the repeat runs, not every such curve was filed as active; the % refers to the signal ratio)
# Outline: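 Fluorescence at 460 and 530 nm (405 nm excitation) reports beta-lactamase from an ER stress response element in HeLa cells treated 5 hr at 37 C.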
# [15] = qHTS assay to identify small molecule antagonists of the estrogen related receptor (ERR) signaling pathway - cell viability counter screen (AID 1224818); also: series mostly up to about 46 µM
# Outline: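 Viability of ERR cells, CellTiter-Fluor fluorescence; 17.5 h compound exposure at 37 C, DMSO vehicle; 30 min reagent incubation at 37 C/5% CO2.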
# [16] = qHTS assay to identify small molecule antagonists of the estrogen related receptor signaling pathway with the pleiotropic PPARgamma coactivator (PGC) cell viability counter screen (AID 1224822; also: series mostly up to about 46 µM)
# Outline: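 17.5 h compound treatment of PGC/ERR cells at 37 C; readout CellTiter-Fluor fluorescence; run alongside the PGC/ERR antagonist screen to flag cytotoxic compounds.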
# Retinoic acid receptor RXR-alpha (Homo sapiens), sequence (P19793 whole entry, looked up): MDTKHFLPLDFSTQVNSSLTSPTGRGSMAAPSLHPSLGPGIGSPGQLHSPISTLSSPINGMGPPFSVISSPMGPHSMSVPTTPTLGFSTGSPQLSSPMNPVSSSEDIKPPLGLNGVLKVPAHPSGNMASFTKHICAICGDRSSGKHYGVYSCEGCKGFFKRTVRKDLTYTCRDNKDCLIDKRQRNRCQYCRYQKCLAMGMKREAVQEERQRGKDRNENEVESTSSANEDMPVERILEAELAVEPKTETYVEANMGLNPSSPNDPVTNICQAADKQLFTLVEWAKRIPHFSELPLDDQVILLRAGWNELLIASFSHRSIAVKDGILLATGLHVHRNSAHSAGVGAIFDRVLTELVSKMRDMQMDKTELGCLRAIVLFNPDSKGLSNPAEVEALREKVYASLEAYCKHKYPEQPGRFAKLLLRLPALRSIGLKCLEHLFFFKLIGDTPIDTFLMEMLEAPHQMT
SMILES,Potency [1],Potency [2],Potency [3],Potency [4],Potency [5],Potency [6],Potency [7],Potency [8],Potency [9],Potency [10],Potency [11],Potency [12],Potency [13],Potency [14],outcome [15],outcome [16]
CCSCc1ccccc1OC(=O)NC,inactive,inactive,inactive,inactive,inactive,inactive,inactive,inactive,inactive,inactive,inactive,inactive,inactive,–,–,–
CCCC[N+](CCCC)(CCCC)CCCC,inactive,inactive,inactive,inactive,–,inactive,inactive,inactive,–,inactive,inactive,–,inactive,inactive,–,–
CC[N+]1(C)CCCC(OC(=O)C(O)(c2ccccc2)c2ccccc2)C1 (stereo unspecified),inactive,inactive,inactive,inactive,–,inactive,inactive,inactive,inactive,inactive,inactive,–,inactive,inactive,–,–
CC(C)(C#N)C(C)(C)C#N,inactive,inactive,inactive,inactive,–,inactive,inactive,inactive,inactive,inactive,inactive,–,–,inactive,–,–
CC(Oc1cccc(Cl)c1)C(=O)O (stereo unspecified),inactive,inactive,inactive,inactive,–,inactive,inactive,inactive,–,inactive,inactive,inactive,inactive,inactive,–,–
CCCCC1C(=O)NC(=O)N(C2CCCCC2)C1=O (stereo unspecified),inactive,inactive,inactive,inactive,inactive,inactive,inactive,inactive,inactive,inactive,inactive,inactive,inactive,–,–,–
C1CCNCC1,inactive,inactive,inactive,inactive,inactive,inactive,inactive,inactive,inactive,inactive,inactive,inactive,inactive,–,–,–
O=C(Cl)OCCOCCOC(=O)Cl,inactive,–,inactive,inactive,inactive,inactive,inactive,inactive,2.19 µM (active),inactive,inactive,12.2 µM (active),inactive,–,–,–
O=C1NC(=O)C(=O)C(=O)N1,inactive,inactive,inactive,inactive,inactive,inactive,inactive,inactive,inactive,inactive,inactive,–,inactive,–,–,–
O=[N+]([O-])O[C@H]1CO[C@H]2[C@@H]1OC[C@H]2O[N+](=O)[O-],inactive,inactive,inactive,inactive,–,inactive,inactive,inactive,inactive,inactive,inactive,–,–,inactive,–,–
CC(CC(C(N)=O)(c1ccccc1)c1ccccc1)N(C)C (stereo unspecified),inactive,inactive,inactive,inactive,inactive,inactive,inactive,inactive,inactive,inactive,–,–,–,–,–,–
O=S(=O)(Cl)Cl,inactive,inactive,inactive,inactive,–,inactive,inactive,inactive,–,inactive,inactive,inactive,inactive,inactive,–,–
CN(C)C(=O)Nc1cccc(OC(=O)NC(C)(C)C)c1,inactive,inactive,inactive,inactive,inactive,inactive,inactive,inactive,inactive,inactive,inactive,inactive,inactive,–,–,–
CN(C1CCCCC1)C1CCCCC1,inactive,inactive,inactive,inactive,–,inactive,inactive,inactive,–,inactive,inactive,inactive,–,inactive,–,–
CCCCCCCCCCCCCCCl,inactive,inactive,inactive,inactive,inactive,inactive,inactive,inactive,inactive,inactive,inactive,inactive,inactive,–,–,–
O=CC=O,inactive,inactive,inactive,inactive,–,inactive,inactive,inactive,–,inactive,inactive,inactive,inactive,inactive,–,–
O=C(O)CCCOc1ccc(Cl)cc1Cl,inactive,inactive,inactive,inactive,–,inactive,inactive,inactive,–,inactive,inactive,inactive,inactive,inactive,inactive,inactive
CC(C)[C@@H](C(=O)O[C@@H](C#N)c1cccc(Oc2ccccc2)c1)c1ccc(Cl)cc1,inactive,inactive,inactive,inactive,inactive,17.5 µM (active),inactive,–,–,inactive,inactive,–,–,–,–,–
CC(C)CCCCCCCOC(=O)c1ccccc1C(=O)OCCCCCCCC(C)C,inactive,–,inactive,inactive,inactive,inactive,inactive,inactive,–,inactive,inactive,–,–,–,–,–
CCCCCCCCn1sccc1=O,873 nM (active) and 1.15 µM (active),19.5 µM (active) and 22.9 µM (active),49.1 µM (active) and 3.63 µM (active),–,24.4 µM (active) and 9.05 µM (active),6.13 µM (active) and 9.05 µM (active),5.51 µM (active) and 5.13 µM (active),–,–,1.95 µM (active) and 2.04 µM (active),68.7 µM (active) and 64.1 µM (active),–,–,–,–,–

# From PubChem BioAssay (Tox21)
